Assay results taken from PubChem BioAssay (Tox21).
Results filed as inconclusive are left out. Values without a mark were called inactive. Calls of active or inactive are those of the source. Calls come from the whole dose curve; as a rule, active = well fitted inhibition curve with a large enough effect in the repeat runs; inconclusive = weak or mixed curves; inactive = no such curve, though single readings can be large or run the other way.

target: Cytochrome P450 2C19 (Homo sapiens) (UniProt P33261); experiment: Cytochrome P450 Family 2 Subfamily C Member 19 (CYP2C19) small molecule antagonists: luciferase reporter qHTS assay (AID 1671197); details: P450-Glo CYP2C19 enzyme, luciferin luminescence, 1 h; series mostly up to 52.9 µM; activity change, negative = inhibition: at the top concentration; note: nearly all actives have a fitted effect of over 65% in size
In short: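 Inhibition of CYP2C19 was scored from loss of luminescence in a P450-Glo proluciferin substrate assay, NADPH-started and run 1 h at 37C, with ketoconazole as positive control.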
% is set by controls: 0 for no effect and ±100 for the full control effect; potency is the fitted concentration of half-maximal effect.

Sequence of Cytochrome P450 2C19 (Homo sapiens) (P33261 whole entry, looked up): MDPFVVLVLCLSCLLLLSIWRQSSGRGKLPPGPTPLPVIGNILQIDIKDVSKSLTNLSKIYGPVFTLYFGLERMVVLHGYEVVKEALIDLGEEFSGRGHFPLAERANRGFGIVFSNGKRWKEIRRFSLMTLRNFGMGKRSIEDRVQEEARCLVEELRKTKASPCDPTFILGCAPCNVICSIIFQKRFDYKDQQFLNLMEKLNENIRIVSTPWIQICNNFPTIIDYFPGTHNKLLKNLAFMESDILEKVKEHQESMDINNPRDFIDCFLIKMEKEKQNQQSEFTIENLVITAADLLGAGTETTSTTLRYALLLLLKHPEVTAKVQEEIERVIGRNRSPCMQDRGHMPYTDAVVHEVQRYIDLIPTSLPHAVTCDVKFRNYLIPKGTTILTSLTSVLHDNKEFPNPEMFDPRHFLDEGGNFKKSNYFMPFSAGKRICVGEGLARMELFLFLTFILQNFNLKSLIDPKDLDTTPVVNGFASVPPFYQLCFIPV

Question: Which Potency does the source give for `CC(C)=CCC/C(C)=C/CC/C(C)=C/CO` here?
Answer: Its Potency is 4.48 µM (active).

Question: Which “activity change, negative = inhibition” value does the source give for `C=CC(=O)OCCOCCOCCOCCOC(=O)C=C` here?
Answer: Its value is -26.6% [at 115 µM].

Question: How did the “activity change, negative = inhibition” value turn out when `Cc1cccc(C)c1NC(=O)CN(CC(=O)O)CC(=O)O` was run?
Answer: The value was 18.9%.

Question: With `O=C(NCC1CN(c2ccc(N3CCOCC3=O)cc2)C(=O)O1)c1ccc(Cl)s1` (centres undefined) as the compound, how does the “activity change, negative = inhibition” value read?
Answer: Its value is 4.82%.

Question: With `Cc1ccc(C(=O)Oc2ccc(C(O)CNC(C)(C)C)cc2OC(=O)c2ccc(C)cc2)cc1` (centres undefined) as the compound, how does the “activity change, negative = inhibition” value read?
Answer: Its value is 0.793%.

Question: With `O=CC1CC=CCC1` (centres undefined) as the compound, how does the “activity change, negative = inhibition” value read?
Answer: The value was -2% [at 115 µM].

Question: How did the “activity change, negative = inhibition” value turn out when `CC[N+]1(CC)CCC(=C(c2ccccc2)c2ccccc2)C1C` (centres undefined) was run?
Answer: The value was 5.94%.

Question: Which “activity change, negative = inhibition” value does the source give for `CCOC(=O)c1cccnc1` here?
Answer: Its value is 14.8%.

Question: Which Potency does the source give for `COc1ccc(S(=O)(=O)N2C(=O)[C@@](c3ccccc3OC)(N3C[C@H](O)C[C@H]3C(=O)N(C)C)c3cc(Cl)ccc32)c(OC)c1` here?
Answer: The Potency was 31.7 µM (active).

Question: With `CCCCCC[C@@H](O)C/C=C\CCCCCCCC(=O)OC` as the compound, how does the Potency read?
Answer: The Potency was 25.3 µM (active).

Question: With `CCCCCCCN` as the compound, how does the “activity change, negative = inhibition” value read?
Answer: Its value is -1.18% [at 115 µM].

Question: Which Potency does the source give for `NCc1ccccc1Sc1ccccc1CO` here?
Answer: The Potency was 21.9 µM (active).

Question: Which Potency does the source give for `CCCCCCCCCOS(=O)(=O)O` here?
Answer: The Potency was 79.6 µM (active).

Question: Which “activity change, negative = inhibition” value does the source give for `C#Cc1cccc(Nc2ncnc3cc(OCCOC)c(OCCOC)cc23)c1` here?
Answer: Its value is 15.7%.

Question: With `COc1cccc(N(C)C(=S)Oc2ccc3c(c2)CCCC3)n1` as the compound, how does the Potency read?
Answer: Its Potency is 2.75 µM (active).

Question: Which Potency does the source give for `CCCCOC(=O)CCCCCCCC(=O)OCCCC` here?
Answer: The Potency was 35.6 µM (active).

Question: For `O=C(O)CC(=O)C(=O)O`, which Potency is on record?
Answer: The Potency was 56.6 µM (active).

Question: For `O=C(O)c1ccco1`, which “activity change, negative = inhibition” value is on record?
Answer: Its value is -8.89% [at 115 µM].

Question: With `O=C1C(O)=C(O)C(=O)C(O)=C1O` as the compound, how does the “activity change, negative = inhibition” value read?
Answer: The value was 9.61%.

Question: `OCCNCc1ccccc1` was tested. Which Potency did it give?
Answer: Its Potency is 44.8 µM (active).

Question: With `ClCCOCCOCCCl` as the compound, how does the “activity change, negative = inhibition” value read?
Answer: The value was 1.52% [at 115 µM].

Question: How did the “activity change, negative = inhibition” value turn out when `Nc1ccccc1S(=O)(=O)c1ccccc1` was run?
Answer: Its value is 84.3% [at 115 µM].

Question: How did the Potency turn out when `CC1=CC[C@H](C(C)C)C=C1` was run?
Answer: Its Potency is 39.9 µM (active).

Question: With `COC(=O)c1ccc(I)cc1S(=O)(=O)NC(=O)Nc1nc(C)nc(OC)n1` as the compound, how does the “activity change, negative = inhibition” value read?
Answer: The value was 8.51% [at 115 µM].

Question: How did the “activity change, negative = inhibition” value turn out when `COS(=O)(=O)C(F)(F)F` was run?
Answer: The value was 13.1% [at 115 µM].

Question: With `CCOCC(O)COc1ccc(NC(=O)CC[S+](C)C)cc1` (centres undefined) as the compound, how does the “activity change, negative = inhibition” value read?
Answer: Its value is 17.3%.

Question: With `CC(C)C[C@H]1C(=O)N2CCC[C@H]2[C@]2(O)O[C@](NC(=O)[C@@H]3C=C4c5cccc6[nH]c(Br)c(c56)C[C@H]4N(C)C3)(C(C)C)C(=O)N12` as the compound, how does the Potency read?
Answer: The Potency was 21.4 µM (active).

Question: Which “activity change, negative = inhibition” value does the source give for `C/C=C/C(=O)CC` here?
Answer: Its value is 0.26% [at 23.6 µM].

Question: Which “activity change, negative = inhibition” value does the source give for `Cc1ncc(CO)c(C=O)c1O` here?
Answer: The value was 2.42%.

Question: `OCc1cc(C(O)CNCCCCCCOCCCCc2ccccc2)ccc1O` (centres undefined) was tested. Which “activity change, negative = inhibition” value did it give?
Answer: The value was 4.04%.

Question: How did the “activity change, negative = inhibition” value turn out when `CCN(CC)CCNC(=O)c1cc(Br)c(N)cc1OC` was run?
Answer: The value was -4.31%.

Question: With `COCC(C)OC(C)=O` (centres undefined) as the compound, how does the “activity change, negative = inhibition” value read?
Answer: Its value is -14.2% [at 115 µM].

Question: Which “activity change, negative = inhibition” value does the source give for `CCCCCCCC#N` here?
Answer: Its value is 15.9% [at 115 µM].

Question: `C=C1[C@H]2CC[C@@H]3[C@H]2C(C)(C)CCC[C@]13C` was tested. Which “activity change, negative = inhibition” value did it give?
Answer: The value was 0.0647% [at 115 µM].

Question: How did the Potency turn out when `CC(CC=O)c1ccccc1` (centres undefined) was run?
Answer: The Potency was 15.9 µM (active).

Question: With `COc1cc2nc(N3CCN(C(=O)C4COc5ccccc5O4)CC3)nc(N)c2cc1OC` (centres undefined) as the compound, how does the “activity change, negative = inhibition” value read?
Answer: Its value is 14.8%.

Question: How did the “activity change, negative = inhibition” value turn out when `CC1=CCCC(C)(C)C12CCC(C)O2` (centres undefined) was run?
Answer: The value was -11.6% [at 115 µM].

Question: How did the activity change, negative = inhibition turn out when `CN(C)c1ccc(/C=C/c2ccc([N+](=O)[O-])cc2)cc1` was run?
Answer: Its activity change, negative = inhibition is 15.9% [at 10.5 µM].

Question: Which “activity change, negative = inhibition” value does the source give for `CCCCCCCCCCCCN1CCCCCC1=O` here?
Answer: The value was -14% [at 115 µM].
